# Data taken from PubChem BioAssay (EPA / NIEHS).
# Calls of active or inactive are those of the source. The calls were made as follows: active = hit-call score of the fitted dose curve at least 0.9, where 1 is the maximum; inactive = score below 0.9.
# How the values were obtained:
# Settings in all cases: mRNA level, 48 h; actives raise or lower the signal
# [1] = read-out: Glutamate-cysteine ligase catalytic (GCLC), GCLC (gene 2729); test: LTEA_HepaRG_GCLC: Life Technologies and Expression Analysis (LTEA) Assay for Glutamate-cysteine ligase catalytic (GCLC) using HepaRG (AID 2283498)
# Outline: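 Differentiated HepaRG cells exposed 48 h in serum-free induction medium, eight-point half-log series topping at 100 uM in 0.5% DMSO, duplicates. GCLC mRNA by qRT-PCR normalized to ACTB, GAPDH and POLR2A, fitted bidirectionally versus DMSO.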
# [2] = read-out: growth arrest and DNA damage 45 (GADD45G), GADD45G (gene 10912); test: LTEA_HepaRG_GADD45G: Life Technologies and Expression Analysis (LTEA) Assay for growth arrest and DNA damage 45 (GADD45G) using HepaRG (AID 2283499)
# Outline: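 Gain or loss of GADD45G mRNA, quantified by TaqMan qRT-PCR against three housekeeping genes, is fitted in both directions relative to 0.5% DMSO. Human HepaRG cultures receive test chemical for 48 h at up to 100 uM.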
# [3] = read-out: Glutamate-cysteine ligase regulatory (GCLM), GCLM (gene 2730); test: LTEA_HepaRG_GCLM: Life Technologies and Expression Analysis (LTEA) Assay for Glutamate-cysteine ligase regulatory (GCLM) using HepaRG (AID 2283500)
# Outline: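 Differentiated human HepaRG cells exposed 48 h in serum-free induction medium to 8-point half-log concentrations (top 100 uM, 0.5% DMSO), in duplicate. GCLM mRNA quantified by qRT-PCR, normalized to ACTB, GAPDH, POLR2A; bidirectional fitting versus DMSO.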
# [4] = read-out: Glutathione S-transferase M3 (GSTM3), GSTM3 (gene 2947); test: LTEA_HepaRG_GSTM3: Life Technologies and Expression Analysis (LTEA) Assay for Glutathione S-transferase M3 (GSTM3) using HepaRG (AID 2283501)
# Outline: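 HepaRG, plated 48 h, then serum-free induction medium; test chemical 48 h, duplicate; 100 uM top, half-log x8, 0.5% DMSO. Read-out: GSTM3 mRNA (TaqMan qRT-PCR, Fluidigm array). Bidirectional fit vs DMSO.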
# [5] = read-out: Heat shock 70 kDa protein 1 (HSPA1A), gene 3303; test: LTEA_HepaRG_HSPA1A: Life Technologies and Expression Analysis (LTEA) Assay for Heat shock 70 kDa protein 1 (HSPA1A) using HepaRG (AID 2283502)
# Outline: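 Differentiated human HepaRG cells in serum-free induction medium were exposed in duplicate for 48 h to eight concentrations (top 100 uM, half-log steps, 0.5% DMSO). HSPA1A mRNA was quantified by qRT-PCR, normalized to ACTB, GAPDH and POLR2A, and fitted bidirectionally against DMSO.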
# [6] = read-out: 3-Hydroxy-3-Methylglutaryl-CoA Synthase 2 (HMGCS2), HMGCS2 (gene 3158); test: LTEA_HepaRG_HMGCS2: Life Technologies and Expression Analysis (LTEA) Assay for 3-Hydroxy-3-Methylglutaryl-CoA Synthase 2 (HMGCS2) using HepaRG (AID 2283504)
# Outline: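 HepaRG, plated 48 h then switched to serum-free induction media; cmpd 8-pt, max 100 uM, 1/2-log, 0.5% DMSO, n=2, 48 h. HMGCS2 mRNA by Fluidigm TaqMan qRT-PCR, ACTB/GAPDH/POLR2A norm; bidirectional fit vs DMSO.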
# HGF (gene 3082) = test: LTEA_HepaRG_HGF: Life Technologies and Expression Analysis (LTEA) Assay for Hepatocyte Growth Facto (HGF) using HepaRG (AID 2283505)
# Outline: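 Read-out is HGF transcript level by qRT-PCR, normalized to three housekeeping genes, fitted bidirectionally against 0.5% DMSO vehicle. Human HepaRG cells received test chemicals for 48 h at up to 100 uM.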
# [7] = read-out: Insulin Like Growth Factor 1 (IGF1), IGF1 (gene 3479); test: LTEA_HepaRG_IGF1: Life Technologies and Expression Analysis (LTEA) Assay for Insulin Like Growth Factor 1 (IGF1) using HepaRG (AID 2283506)
# Outline: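 Differentiated human HepaRG cells were dosed for 48 h in serum-free induction medium with 0.5% DMSO, eight half-log concentrations up to 100 uM, in duplicate. IGF1 mRNA was quantified by qRT-PCR normalized to ACTB, GAPDH, POLR2A; bidirectional fitting versus DMSO.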
# [8] = read-out: Intercellular Adhesion Molecule 1 (ICAM1), ICAM1 (gene 3383); test: LTEA_HepaRG_ICAM1: Life Technologies and Expression Analysis (LTEA) Assay for Intercellular Adhesion Molecule 1 (ICAM1) using HepaRG (AID 2283507)
# Outline: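 Readout is qRT-PCR mRNA level, normalized to three housekeeping genes and fitted bidirectionally against 0.5% DMSO vehicle. Human HepaRG cultures received compound for 48 h, top concentration 100 uM with half-log dilutions.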
# [9] = read-out: Insulin-like growth factor-binding protein 1 (IGFBP1), IGFBP1 (gene 3484); test: LTEA_HepaRG_IGFBP1: Life Technologies and Expression Analysis (LTEA) Assay for Insulin-like growth factor-binding protein 1 (IGFBP1) using HepaRG (AID 2283508)
# Outline: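 Thawed HepaRG cells are plated for 48 h, switched to serum-free induction medium, then dosed in duplicate for another 48 h (100 uM top, half-log steps). Lysates in RLT go to qRT-PCR, and gain or loss of signal is fitted relative to vehicle.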
# [10] = read-out: Interleukin 6 (IL6), IL6 (gene 3569); test: LTEA_HepaRG_IL6: Life Technologies and Expression Analysis (LTEA) Assay for Interleukin 6 (IL6) using HepaRG (AID 2283509)
# Outline: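 HepaRG cells exposed in duplicate for 48 h to eight half-log concentrations, top 100 uM, in 0.5% DMSO serum-free induction medium. mRNA measured by qRT-PCR, normalized to ACTB, GAPDH and POLR2A. Bidirectional fit versus DMSO.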
# [11] = read-out: Interleukin 6 Receptor (IL6R), IL6R (gene 3570); test: LTEA_HepaRG_IL6R: Life Technologies and Expression Analysis (LTEA) Assay for Interleukin 6 Receptor (IL6R) using HepaRG (AID 2283510);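 as to AC50: TaqMan qRT-PCR signal normalized to ACTB GAPDH and POLR2A housekeeping genes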
# Outline: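 Differentiated human HepaRG cells, plated 48 h then switched to serum-free induction medium, were dosed in duplicate for 48 h at eight half-log concentrations up to 100 uM in 0.5% DMSO. IL6R mRNA quantified by qRT-PCR, normalized to ACTB/GAPDH/POLR2A; bidirectional fit versus DMSO.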
# [12] = read-out: Potassium channel subfamily K member 1 (KCNK1), KCNK1 (gene 3775); test: LTEA_HepaRG_KCNK1: Life Technologies and Expression Analysis (LTEA) Assay for Potassium channel subfamily K member 1 (KCNK1) using HepaRG (AID 2283511)
# Outline: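 Differentiated HepaRG cells, 48 h exposure in serum-free induction medium with 0.5% DMSO; 8 concentrations, half-log from 100 uM, duplicate. KCNK1 mRNA by qRT-PCR, normalized to ACTB, GAPDH, POLR2A; bidirectional fit vs DMSO.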
# [13] = read-out: Keratin 19 (KRT19), KRT19 (gene 3880); test: LTEA_HepaRG_KRT19: Life Technologies and Expression Analysis (LTEA) Assay for Keratin 19 (KRT19) using HepaRG (AID 2283512)
# Outline: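 KRT19 transcript levels, measured by Fluidigm qRT-PCR against three housekeeping genes, are fitted for gain or loss of signal relative to DMSO. Human HepaRG cells receive test chemicals (top 100 uM, half-log steps, 0.5% DMSO) for 48 hours.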
# [14] = read-out: JUN Transcription Factor, JUN (gene 3725); test: LTEA_HepaRG_JUN: Life Technologies and Expression Analysis (LTEA) Assay for JUN Transcription Factor using HepaRG (AID 2283513)
# Outline: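 Differentiated HepaRG cells were exposed to chemicals for 48 h in serum-free induction medium, 8 concentrations from 100 uM in half-log steps, 0.5% DMSO vehicle, in duplicate. JUN mRNA was quantified by TaqMan qRT-PCR, normalized to ACTB, GAPDH, POLR2A.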
# [15] = read-out: Lipase C (LIPC), LIPC (gene 3990); test: LTEA_HepaRG_LIPC: Life Technologies and Expression Analysis (LTEA) Assay for Lipase C (LIPC) using HepaRG (AID 2283514)
# Outline: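 HepaRG cells, 48 h after plating, treated in duplicate for 48 h in serum-free induction medium over 8 half-log concentrations from 100 uM, 0.5% DMSO. LIPC mRNA by TaqMan qRT-PCR normalized to ACTB/GAPDH/POLR2A; bidirectional fit versus DMSO.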
# [16] = read-out: Lipoprotein lipase (LPL), LPL (gene 4023); test: LTEA_HepaRG_LPL: Life Technologies and Expression Analysis (LTEA) Assay for Lipoprotein lipase (LPL) using HepaRG (AID 2283515)
# Outline: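 Differentiated HepaRG cells, plated 48 h, then exposed 48 h in serum-free induction medium to 8 concentrations (top 100 uM, half-log steps) in 0.5% DMSO, duplicate. LPL mRNA measured by qRT-PCR, normalized to ACTB, GAPDH and POLR2A.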
# [17] = read-out: MicroRNA 122 (MIR122), gene 406906; test: LTEA_HepaRG_MIR122: Life Technologies and Expression Analysis (LTEA) Assay for MicroRNA 122 (MIR122) using HepaRG (AID 2283516); also: the transcript read is the microRNA miR-122
# Outline: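 Differentiated human HepaRG cells were exposed 48 h in serum-free induction medium to eight half-log concentrations (top 100 uM, 0.5% DMSO). Transcript level was measured by TaqMan qRT-PCR, normalized to ACTB, GAPDH and POLR2A, and fitted bidirectionally versus DMSO.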
# [18] = read-out: matrix metalloproteinase-10 (MMP10), MMP10 (gene 4319); test: LTEA_HepaRG_MMP10: Life Technologies and Expression Analysis (LTEA) Assay for matrix metalloproteinase-10 (MMP10) using HepaRG (AID 2283517)
# Outline: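 Differentiated HepaRG cells in serum-free induction medium exposed 48 h in duplicate to 8-point half-log series up to 100 uM in 0.5% DMSO. mRNA quantified by qRT-PCR, normalised to ACTB, GAPDH, POLR2A; bidirectional fit versus DMSO.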
# [19] = read-out: Hypoxia-inducible factor 1-alpha (Homo sapiens) (UniProt Q16665); test: LTEA_HepaRG_HIF1A: Life Technologies and Expression Analysis (LTEA) Assay for Hypoxia-inducible factor 1 (HIF1A) Trancription factor using HepaRG (AID 2283503);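 also: HIF1A transcript by TaqMan qRT-PCR normalized to ACTB GAPDH and POLR2A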
# Outline: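 HepaRG, 48 h exposure, 8-pt half-log series from 100 uM, 0.5% DMSO vehicle, duplicates. Readout: HIF1A transcript by qRT-PCR (Fluidigm array), housekeeping-normalised. Bidirectional curve fit vs DMSO baseline.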
# Sequence of Hypoxia-inducible factor 1-alpha (Homo sapiens) (Q16665 whole entry, looked up): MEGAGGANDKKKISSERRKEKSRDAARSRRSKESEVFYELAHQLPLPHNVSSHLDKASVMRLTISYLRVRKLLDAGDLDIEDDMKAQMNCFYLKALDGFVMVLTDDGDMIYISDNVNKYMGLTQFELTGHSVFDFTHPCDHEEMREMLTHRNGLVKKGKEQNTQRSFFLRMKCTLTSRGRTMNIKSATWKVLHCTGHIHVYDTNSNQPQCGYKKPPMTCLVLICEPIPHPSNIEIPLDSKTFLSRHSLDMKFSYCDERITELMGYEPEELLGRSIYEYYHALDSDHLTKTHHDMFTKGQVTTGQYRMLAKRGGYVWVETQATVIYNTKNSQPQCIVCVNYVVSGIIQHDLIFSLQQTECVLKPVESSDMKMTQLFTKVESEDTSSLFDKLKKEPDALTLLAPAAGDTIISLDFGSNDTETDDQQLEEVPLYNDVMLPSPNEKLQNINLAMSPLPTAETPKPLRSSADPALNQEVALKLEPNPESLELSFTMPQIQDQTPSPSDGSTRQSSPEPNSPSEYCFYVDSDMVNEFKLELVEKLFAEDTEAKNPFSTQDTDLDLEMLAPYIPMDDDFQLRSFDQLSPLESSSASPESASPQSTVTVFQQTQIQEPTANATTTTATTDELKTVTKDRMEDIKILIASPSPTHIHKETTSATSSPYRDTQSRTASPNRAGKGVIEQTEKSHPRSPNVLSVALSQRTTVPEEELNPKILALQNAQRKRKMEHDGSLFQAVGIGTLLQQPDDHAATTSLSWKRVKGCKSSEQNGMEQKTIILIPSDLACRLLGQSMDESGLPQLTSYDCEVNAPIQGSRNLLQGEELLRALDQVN
structure (smiles),measurement,setting,value
COCC(C)OCC(C)O (stereo not given),outcome,[1],inactive
same,outcome,[2],inactive
same,outcome,[3],inactive
same,outcome,[4],inactive
same,outcome,[5],inactive
same,outcome,[6],inactive
same,outcome,HGF (gene 3082),inactive
same,outcome,[7],inactive
same,outcome,[8],inactive
same,outcome,[9],inactive
same,outcome,[10],inactive
same,outcome,[11],inactive
same,outcome,[12],inactive
same,outcome,[13],inactive
same,outcome,[14],inactive
same,outcome,[15],inactive
same,outcome,[16],inactive
same,outcome,[17],inactive
same,outcome,[18],inactive
Oc1cccc(O)c1,outcome,[1],inactive
same,outcome,[2],inactive
same,outcome,[3],inactive
same,outcome,[4],inactive
same,outcome,[5],inactive
same,outcome,[6],inactive
same,outcome,HGF (gene 3082),inactive
same,outcome,[7],inactive
same,outcome,[8],inactive
same,outcome,[9],inactive
same,outcome,[10],inactive
same,outcome,[11],inactive
same,outcome,[12],inactive
same,outcome,[13],inactive
same,outcome,[14],inactive
same,outcome,[15],inactive
same,outcome,[16],inactive
same,outcome,[17],inactive
same,outcome,[18],inactive
Oc1cc2ccccc2c2ccccc12,outcome,[1],inactive
same,outcome,[2],inactive
same,outcome,[3],inactive
same,outcome,[4],inactive
same,outcome,[5],inactive
same,outcome,[6],inactive
same,outcome,HGF (gene 3082),inactive
same,outcome,[7],inactive
same,outcome,[9],inactive
same,outcome,[10],inactive
same,outcome,[11],inactive
same,outcome,[12],inactive
same,AC50,[13],27.1 µM (active)
same,outcome,[14],inactive
same,outcome,[15],inactive
same,AC50,[16],50 µM (active)
same,outcome,[17],inactive
same,outcome,[18],inactive
C[C@@H]1C[C@H]2[C@@H]3CCC4=CC(=O)C=C[C@]4(C)[C@@]3(F)[C@@H](O)C[C@]2(C)[C@@]1(O)C(=O)COP(=O)(O)O,outcome,[1],inactive
same,outcome,[2],inactive
same,outcome,[3],inactive
same,outcome,[4],inactive
same,outcome,[5],inactive
same,outcome,[19],inactive
same,outcome,[6],inactive
same,outcome,HGF (gene 3082),inactive
same,outcome,[7],inactive
same,outcome,[8],inactive
same,outcome,[9],inactive
same,outcome,[10],inactive
same,outcome,[11],inactive
same,outcome,[12],inactive
same,outcome,[13],inactive
same,outcome,[14],inactive
same,outcome,[15],inactive
same,outcome,[16],inactive
same,outcome,[17],inactive
same,outcome,[18],inactive
O=C(O)Cc1cc(I)c(Oc2cc(I)c(O)c(I)c2)c(I)c1,AC50,[1],57.9 µM (active)
same,AC50,[2],7.52 µM (active)
same,outcome,[3],inactive
same,AC50,[4],33.5 µM (active)
same,AC50,[5],54 µM (active)
same,AC50,[6],49.5 µM (active)
same,AC50,HGF (gene 3082),52.7 µM (active)
same,outcome,[7],inactive
same,AC50,[8],54.8 µM (active)
same,AC50,[9],55.7 µM (active)
same,AC50,[10],54 µM (active)
same,AC50,[11],55 µM (active)
same,AC50,[12],53.9 µM (active)
same,AC50,[13],0.0526 µM (active)
same,AC50,[14],52.3 µM (active)
same,AC50,[15],52.2 µM (active)
same,AC50,[16],60.6 µM (active)
same,AC50,[17],58.6 µM (active)
same,AC50,[18],51.5 µM (active)
CC1=C(/C=C/C(C)=C/C=C/C(C)=C/C(=O)O)C(C)(C)CCC1,outcome,[1],inactive
same,outcome,[2],inactive
same,AC50,[3],25.8 µM (active)
same,outcome,[4],inactive
same,AC50,[6],23.9 µM (active)
same,outcome,HGF (gene 3082),inactive
same,AC50,[7],31.8 µM (active)
same,outcome,[9],inactive
same,outcome,[10],inactive
same,AC50,[12],10.2 µM (active)
same,outcome,[14],inactive
same,outcome,[15],inactive
same,outcome,[16],inactive
same,outcome,[17],inactive
same,outcome,[18],inactive
